In PubChem BioAssay (NCATS):
Records with an inconclusive call do not appear. The source made the active and inactive calls. Calls come from the whole dose curve; as a rule, active = well fitted inhibition curve with a large enough effect; inconclusive = small, poorly fitted or top-dose-only effect; inactive = flat fitted curve, though single readings scatter.

Test system: KB-3-1
Test: Cytotoxic Profiling of Annotated Libraries Using Quantitative High-Throughput Screening (AID 1296008); note: nearly all actives have a fitted effect of over 60% in size
Conditions: Five cell lines viability, CellTiter-Glo ATP luminescence, 48-72 h; max response: hits give low values
Method in brief: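 Cells exposed to compounds for 48 or 72 hr at 37 degrees Celsius. Viability read as ATP-coupled luminescence with CellTiter-Glo after 10 min at room temperature.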
% is set by controls: 0 for no effect and ±100 for the full control effect; potency is the fitted concentration of half-maximal effect.

Row | Compound | Potency | max response | outcome
1 | CCNC(=O)C#Cc1ccc2c(C(=Nc3ccc(CN(C)C)cc3)c3ccccc3)c(O)[nH]c2c1 | 0.0282 µM (active) |  | 
2 | Cc1ccc(-c2ncccn2)c(C(=O)N2C[C@H](COc3ccc(F)cn3)CC[C@H]2C)c1 |  | 1.72% (inactive) | 
3 | COc1cc2ncnc(Oc3ccc(CC(=O)Nc4cnn(C(C)C)c4)cc3)c2cc1OC |  | 0.878% (inactive) | 
4 | O=C(Nc1ccnc(NC(=O)C2CC2)c1)c1c(Cl)cccc1Cl | 20.6 µM (active) |  | 
5 | CC(C)(O)C1Cc2c(ccc(C(=O)CCc3ccccc3)c2O)O1 (stereo unspecified) |  | -17.9% (inactive) | 
6 | CC(CCC1(O)OC2CC3C4CC=C5CC(O[C@@H]6O[C@H](CO)[C@@H](O[C@@H]7O[C@@H](C)[C@H](O)[C@@H](O)[C@H]7O)[C@H](O)[C@H]6O[C@@H]6O[C@@H](C)[C@H](O)[C@@H](O)[C@H]6O)CCC5(C)C4CCC3(C)C2C1C)CO[C@@H]1O[C@H](CO)[C@@H](O)[C@H](O)[C@H]1O (stereo partly specified) |  | 6.64% (inactive) | 
7 | CC(C)NC(=O)N1CC[C@H](N=C2Nc3cc(F)ccc3N(CC(F)F)c3ccc(Cl)cc32)C1 |  | -1.78% (inactive) | 
8 | O=C(Nc1nnc(-c2ccc3c(c2)OCCO3)o1)C1CCCCC1 |  | 6.45% (inactive) | 
9 | CC(C)c1cccc(C(C)C)c1NC(=O)Nc1ccc(Sc2ccc([N+](=O)[O-])cc2)cc1 | 10.3 µM (active) |  | 
10 | CC(C)(C)[C@H](NC(=O)c1ccc(N)c(Cl)c1)C(=O)N1CCC[C@H]1C(=O)N[C@H](C#N)CC(=O)O |  | 5.39% (inactive) | 
11 | C=C1CC[C@@H]2[C@](C)(CO)[C@H](O)CC[C@@]2(C)[C@@H]1CC(=O)C1=CCOC1=O |  | -15.5% (inactive) | 
12 | O=c1cc(N2CCOCC2)nc2c3ccccc3ccn12 |  | -19.2% (inactive) | 
13 | COc1cc(CCO)ccc1O[C@@H]1O[C@H](CO)[C@@H](O)[C@H](O)[C@H]1O |  | 7.87% (inactive) | 
14 | CC(=O)O[C@H]1CC[C@]2(C)[C@H]3CC[C@]4(C)Oc5oc(C)cc(=O)c5C[C@H]4[C@]3(C)CC[C@H]2C1(C)C |  |  | inactive
15 | Cc1cc2ncc(C(=O)NCC(C)(C)NCC(=O)N3CCC[C@H]3C#N)cn2n1 |  | 3.28% (inactive) | 
16 | COCc1c(Cl)ccc2c1CC[C@H]2c1ncc[nH]1 |  | -11.1% (inactive) | 
